According to PubChem BioAssay (NCI):
Several values for one entry are separate records, joined by “and”; a condition that tells them apart may be missing. Identical values can stand only once. Compounds without any hit were thinned out: in the full panel of roughly 79,000, 15% have a hit. No stated cut-off is given here; in the data, active means growth inhibition above about 70%; inactive means the rest.

Key:
[1] = NCI Yeast Anticancer Drug Screen. Data for the rad50 strain (AID 155);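 further: 0% = growth of vehicle-only cultures of the same strain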; conditions: S. cerevisiae rad50 strain growth inhibition; at 50.0 µM; hits give high values
How it was run: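 Vehicle-treated cultures provide the reference for the growth inhibition reported for compound-exposed, repair-deficient yeast.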

[2] = NCI Yeast Anticancer Drug Screen. Data for the mec2-1 strain (AID 157); conditions: S. cerevisiae mec2-1 strain, at 50.0 µM, hits give high values
How it was run: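 Using mec2-1 yeast: add compound, measure growth, express inhibition versus vehicle-treated cultures.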

[3] = NCI Yeast Anticancer Drug Screen. Data for the sgs1 mgt1 strain (AID 161);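 further: 0% = growth of cultures given vehicle only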; conditions: S. cerevisiae sgs1 mgt1 strain, at 50.0 µM, hits give high values
How it was run: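 Growth of a repair-deficient yeast mutant was monitored after compound treatment and expressed as inhibition relative to vehicle-treated cultures.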

[4] = NCI Yeast Anticancer Drug Screen. Data for the cln2 rad14 strain (AID 165);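 further: 0% = growth equal to vehicle treated cultures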; conditions: S. cerevisiae cln2 rad14 strain, at 50.0 µM, hits give high values
How it was run: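 Yeast strain cln2 rad14, bearing defects in cell cycle control and DNA repair, serves as the test system; values reflect growth inhibition compared with vehicle.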

[5] = NCI Yeast Anticancer Drug Screen. Data for the bub3 strain (AID 167); conditions: S. cerevisiae bub3 mutant strain, at 50.0 µM, hits give high values
How it was run: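 Mutant yeast screening strain plus compound; vehicle-treated cultures serve as the 0% inhibition reference.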

[6] = NCI Yeast Anticancer Drug Screen. Data for the mlh1 rad18 strain (AID 175); conditions: S. cerevisiae mlh1 rad18 strain growth inhibition; at 50.0 µM; hits give high values
How it was run: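 Steps: expose repair-defective yeast to compound; measure growth; express inhibition against vehicle-treated controls.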

Measured: growth inhibition

O=C(OCCOc1ccccc1)C(Cl)(Cl)Cl
inactive: [1] -6.05% | [2] -7.1% | [3] 10.6% | [4] -8.8% | [5] 12.3% | [6] 3.25%

COc1ccc2c(c1O)C1=CC(=O)CCC13CCN(C)C3C2 (stereo not drawn)
inactive: [1] -5.6% and 4.1% | [2] -6.65% and -22.6% | [3] 8.05% and 18.8% | [4] 3% and 8.05% | [5] 8.1% and 2.4% | [6] 1.4% and 0.55%

O=C1SCCC1NP(=O)(Oc1ccccc1)Oc1ccccc1 (stereo not drawn)
inactive: [1] 5.35% | [2] 23.1% | [3] -1.35% | [4] -10.9% | [5] 9.25% | [6] 21.9%

COc1ccc(C(=O)C(CC2C(=O)NC(=O)NC2=O)c2ccc(OC)cc2)cc1 (stereo not drawn)
inactive: [1] -7.65% | [2] -8.65% | [3] -22.9% | [4] -17.1% | [5] -19.1% | [6] -19.1%

CN1CC(NC(=O)N(CCCl)N=O)CC2c3cccc4c3c(cn4N=O)CC21 (stereo not drawn)
inactive: [1] 17.8% | [2] 10.6% | [3] 21.4% | [4] 18.6% | [5] -3.7% | [6] 52.1%

Cc1cc(C(C)(C)c2cc(C)c(O)c(C)c2)cc(C)c1O
inactive: [1] 12.6% | [2] -41.1% | [3] -6.9% | [4] 27.4% | [5] -17.6% | [6] -12.3%

CC(C(O)c1cccnc1)[N+](=O)[O-] (stereo not drawn)
inactive: [1] -21.8% | [2] -4.35% | [3] -23.6% | [4] -10.1% | [5] 3.95% | [6] -17.4%

O=C(c1ccccc1)C1C(C(=O)c2ccccc2)N1Cc1ccccc1 (stereo not drawn)
inactive: [1] 5% and 21.4% | [2] 9.9% and 4.5% | [3] 3.8% and -9.95% | [4] 2.8% and -1.2% | [5] 27.2% and 9% | [6] -7.8% and 6.65%

O=NNc1cnccn1
inactive: [1] -15.2% and -8.45% | [2] -23.9% and 1.5% | [3] -37.5% and -16.6% | [4] -3.8% and 4.05% | [5] -19% and -18.5% | [6] -8.25% and -21.2%

O=P(Oc1ccccc1)(Oc1ccccc1)C(O)C(Cl)(Cl)Cl (stereo not drawn)
inactive: [1] 7.55% | [2] -2.55% | [3] -0.3% | [4] 6.5% | [5] 4% | [6] 5.45%

CSc1sc2ccccc2[s+]1
inactive: [1] -10.8% | [2] -5.4% | [3] -0.35% | [4] 10.6% | [5] 9.55% | [6] 3.35%

N#CCCCCl
inactive: [1] 27.1% | [2] 15.8% | [3] 14.9% | [4] 26.1% | [5] 29.8% | [6] 30.5%

CCC(C)(C)OC(=O)CCl
inactive: [1] -0.25% | [2] 1.25% | [3] 7.8% | [4] 5.2% | [5] 36.7% | [6] -5.15%

Cc1cccc(N)c1
inactive: [1] 6.5% | [2] -6.75% | [3] 1.35% | [4] 5.65% | [5] 14.2% | [6] 10.4%

O=C(CCN1CC2CCC(CC2)C1)c1cccs1
inactive: [1] -15.8% | [2] -21.9% | [3] -16.4% | [4] -13.9% | [5] -45.8% | [6] -28.8%

ClC1CC2OC(Cl)CC2O1 (stereo not drawn)
inactive: [1] 5.2% | [2] 1.05% | [3] -19.1% | [4] -20.9% | [5] 0.4% | [6] 1.15%

Nc1nc(N)c2cnnn2n1
inactive: [1] 18.1% | [2] -13.2% | [3] 17.3% | [4] 11.9% | [5] 4.05% | [6] 20.8%

COc1cc2c(c(Oc3ccc(C)cc3)c1)CN(C)CC2
inactive: [1] 32.4% | [2] 19.3% | [3] 47.9% | [4] 39.7% | [5] 63.6% | [6] 58.8%

O=P(O)(Oc1ccccc1)Oc1ccccc1
inactive: [1] 33.7% | [2] 16.4% | [3] 14.8% | [4] 18.2% | [5] 0.55% | [6] 20.9%

S=P(Nc1ccccc1Cl)(Nc1ccccc1Cl)c1ccccc1
inactive: [1] 30.3% | [2] 25.8% | [3] 39.9% | [4] 37.9% | [5] 39.4% | [6] 21%

CN1C(=O)CC(=O)N(C)P1(=O)Oc1ccccc1
inactive: [1] -6% | [2] 3.25% | [3] 14% | [4] -1.6% | [5] -1.7% | [6] 4.15%

CN1CN(c2ccccc2)C2(CCN(CCc3csc4ccccc34)CC2)C1=O
inactive: [1] 29.9% | [2] 12.2% | [3] 17.8% | [4] 16.9% | [5] 3.5% | [6] 19.4%

CN(C)C(=O)C1(c2ccccc2)CCNCC1
inactive: [1] 19.4% | [2] -1.7% | [3] 3.25% | [4] 1% | [5] 1.2% | [6] -4.2%

O=C(Cl)c1cc([N+](=O)[O-])cc([N+](=O)[O-])c1
inactive: [1] 48.1% | [2] 26.1% | [3] 45.9% | [4] -10.2% | [5] -1.6% | [6] 46.6%

O=C(O)C1C2Cc3ccccc3C21 (stereo not drawn)
inactive: [1] 18.1% | [2] 10.4% | [3] -8.35% | [4] -5.9% | [5] -20.3% | [6] -12.6%

C/C=C1/C[N+]2([O-])CC[C@@]34c5ccc(OC)cc5N(C)[C@H]3C2CC1C4C(=O)OC (stereo partly drawn)
inactive: [1] 7.65% | [2] -8.05% | [3] -3.1% | [4] -6% | [5] -10.8% | [6] 2.25%

N#Cc1ccc(N)cc1
inactive: [1] -2.9% | [2] -7.9% | [3] -37.5% | [4] -10.8% | [5] -18.4% | [6] -16.8%

O=C(CN1CCOCC1)c1ccccc1
inactive: [1] -1.55% and -6.6% | [2] -4.1% and -13.4% | [3] -2.65% and -9.4% | [4] 3.55% and -42% | [5] -3.85% and -14.3% | [6] -1.85% and -22.9%

CCCCC(CC)COP(OCC(CC)CCCC)OCC(CC)CCCC.[Cl][Sn][Cl] (stereo not drawn)
inactive: [1] -8.1% | [2] 16.1% | [3] 14.9% | [4] -10.4% | [5] -6.2% | [6] 21%

C[C@@H]1C[C@@]2(O[C@@H]2C)C(=O)O[C@@H]2CCN3CC=C(COC(=O)[C@]1(C)O)[C@H]23
inactive: [1] -4.5% | [2] -16.2% | [3] -7.95% | [4] 13.3% | [5] -4.9% | [6] -75%

CCCCOP(=O)(CCCC)OCCCC.CCCCOP(=O)(CCCC)OCCCC.CCCCOP(=O)(CCCC)OCCCC.CCCCOP(=O)(CCCC)OCCCC.O.O.[Co+2].[O-][Cl+3]([O-])([O-])O
inactive: [1] 25.4% | [2] 5.55% | [3] 7.35% | [4] 17.6% | [5] 19.8% | [6] 5.8%

CC(=O)CC(C)=O.CC(=O)CC(C)=O.[Mn]
inactive: [1] 17.1% | [2] 1.05% | [3] 1.75% | [4] -42.2% | [5] -3.3% | [6] -2.5%

O=CC(O)C(O)C1[O][Sb][O]C1CO (stereo not drawn)
inactive: [1] 0.75% | [2] -1.7% | [3] -4.45% | [4] -53.9% | [5] -5.85% | [6] -8.85%

CSCCC(N)C(=O)O (stereo not drawn)
inactive: [1] -50.4% and -3.35% | [2] 9.55% and -25.1% | [3] -6% and -7.65% | [4] -27.8% and -1% | [5] 32.4% and -11.6% | [6] -103% and -2.65%

CCCN(CCC)CC(O)c1ccc2c3c(cccc13)CC2 (stereo not drawn)
inactive: [1] 21.9% | [2] -5.9% | [3] 19.2% | [4] -10.1% | [5] -4.6% | [6] 16.4%

O=[N+]([O-])c1ccc(O)c(CBr)c1
inactive: [1] 35.5% | [2] -5.15% | [3] 7.55% | [4] 18.6% | [5] 13.9% | [6] 4.95%

COP(=O)(OC)OC.COP(=O)(OC)OC.COP(=O)(OC)OC.COP(=O)(OC)OC.COP(=O)(OC)OC.COP(=O)(OC)OC.[Mn+2].[O-][Cl+3]([O-])([O-])O
inactive: [1] 43% | [2] -35% | [3] -17.1% | [4] -14.9% | [5] -18.2% | [6] -9%

c1cc[c]([Ge]([c]2ccccc2)[c]2ccccc2)cc1.c1cc[c]([Ge]([c]2ccccc2)[c]2ccccc2)cc1
inactive: [1] 7.75% | [2] 1.45% | [3] -1.7% | [4] -4% | [5] 4.8% | [6] -3.65%
